Holding throughout (test): NCI-60 one-dose screen, 48 h (100 = growth as untreated, 0 = no growth, -100 = all killed)
Holding throughout (details): 10 µM unless noted

In assay [1] the test system is DU-145 prostate.
The subject of assay [2] is K-562 leukemia.
Assay [3] has as its system MALME-3M melanoma.
Assay [4] has as its system MDA-MB-231 breast.
Assay [5] has as its system RXF 393 renal.
The subject of assay [6] is SF-268 CNS.
Assay [7] deals with SF-295 CNS.
Assay [8] relates to SF-539 CNS.
Assay [9] relates to UACC-257 melanoma.
For assay [10], the system named is M14 melanoma.
The test system of assay [11] is HCT-15 colon.
The test system of assay [12] is HT29 colon.
For assay [13], the system named is SNB-75 CNS.
Assay [14] deals with SNB-19 CNS.
For assay [15], the system named is U251 CNS.
Assay [16] has as its system PC-3 prostate.
In assay [17] the test system is SK-MEL-5 melanoma.
For assay [18], the system named is UACC-62 melanoma.
The subject of assay [19] is LOX IMVI melanoma.
For assay [20], the system named is SK-MEL-28 melanoma.

About 83,000 compounds went through this panel and 20% of them were active in at least one assay; those are over-represented in the sample as a whole.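 Percent growth is the endpoint: 0 to 100 indicates growth inhibition (40 means 60% inhibition), 0 means no net growth, and negative values indicate cell death.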 Unmarked numbers belong to inactive results. Activity calls are given as the source filed them. Rule for the calls: active = growth percent below 10; inactive = the rest.

Take `COc1ccc(C(=O)c2nccc3cc(OC)c(OC)cc23)cc1OC`: the growth was 104% in assay [1]; 103% in assay [2]; 103% in assay [3]; 85% in [4]; 99.4% in assay [5]; 89.3% in assay [6]. Besides, the growth in assay [7] is 92.6%; in assay [8], 94.3%; in assay [9], -11.2% (active); in assay [10] it was 89.3%; in assay [11], 96.7%; in [12] it was 113%. For the same molecule, the growth in [13] is 89.5%; in [14], 94.9%; in assay [15], 98.6%; in [16], 95.9%; in assay [17], 99.6%; in [18], 96.4%. The growth was 93.3% in assay [19] and 90.7% in [20].

In the case of `Cc1ccc(Oc2c(/C=N/NC(=O)Cn3c(=O)sc4ccccc43)c(C)nn2-c2ccccc2)cc1`, the growth in assay [1] was 78.1%; in [2] it was 27.2%; in [3], 66.5%; in assay [4] it was 72.2%; in assay [5], 72.9%; in assay [6] it was 53.3%. Besides, the growth in assay [7] is 42.1%; in assay [8] it was 75.2%; in [9], 73.2%; in assay [10], 59.2%; in [11] it was 42.2%; in assay [12] it was 31.3%. Also, the growth is 53.4% in assay [13]; 61.5% in assay [14]; 42.9% in assay [15]; 35.8% in [16]; 37.7% in assay [17]; 52.7% in [18]. Further, the growth in assay [19] is 64.7%; in assay [20] it was 93.5%.

Consider `C[C@H]1[C@H](C)CC[C@]2(C(=O)N3CCN(C)CC3)CC[C@]3(C)C(=CC[C@@H]4[C@@]5(C)C/C(=C/c6ccco6)C(=O)C(C)(C)[C@@H]5CC[C@]43C)[C@H]12`, for which the growth is 50.4% [100 µM] in [1]; 28.2% [100 µM] in assay [2]; 45.7% [100 µM] in assay [3]; 15.6% [100 µM] in assay [4]; 55.1% [100 µM] in [5]; 50.3% [100 µM] in [6]. The growth in assay [7] was 29.8% [100 µM]; in assay [8], 46.2% [100 µM]; in assay [9], 22.5% [100 µM]; in assay [10], 48.8% [100 µM]; in assay [11], 32.5% [100 µM]; in assay [12], 26.3% [100 µM]. Further, the growth in assay [13] was 62.3% [100 µM]; in assay [14], 47.7% [100 µM]; in assay [15], 17.4% [100 µM]; in [16], 29.9% [100 µM]; in assay [17], -46.8% [100 µM] (active); in assay [18], 32.8% [100 µM]. Moreover, the growth was -6.24% [100 µM] (active) in [19] and 35% [100 µM] in assay [20].

Regarding `CC1(C)[C@@H](NOCCCN)CC[C@]2(C)[C@H]3C(=O)C=C4[C@@H]5C[C@](C)(C(=O)O)CC[C@]5(C)CC[C@@]4(C)[C@]3(C)CC[C@@H]12`, the growth was -49.8% [100 µM] (active) in assay [1]; -8.83% [100 µM] (active) in assay [2]; -100% [100 µM] (active) in assay [3]; -88.4% [100 µM] (active) in [4]; -54.3% [100 µM] (active) in [5]; -51.8% [100 µM] (active) in [6]. Moreover, the growth in [7] was -56.3% [100 µM] (active); in assay [8] it was -93.5% [100 µM] (active); in assay [9], -44.5% [100 µM] (active); in assay [10], -20.3% [100 µM] (active); in [11] it was -15% [100 µM] (active); in [12] it was -57.8% [100 µM] (active). Besides, the growth in assay [13] was -56.5% [100 µM] (active); in [14], -54.9% [100 µM] (active); in [15], -71.6% [100 µM] (active); in assay [16], -19.6% [100 µM] (active); in [17], -51.4% [100 µM] (active); in assay [18], -100% [100 µM] (active). Also, the results for the growth in assay [19] and in assay [20] were -82.6% [100 µM] (active) and -80.7% [100 µM] (active), respectively.

With `CCc1ccc(C2=C/C(=C/c3ccccc3)C(=O)N2CCc2ccc(S(N)(=O)=O)cc2)cc1`, the growth was 115% in assay [1]; 97.6% in assay [2]; 94.3% in assay [3]; 100% in assay [4]; 99.3% in [5]; 94% in [6]. Also, the growth in [7] is 101%; in assay [8], 96.3%; in [9], 106%; in assay [10] it was 99.4%; in assay [11], 108%; in assay [12] it was 117%. Besides, the growth in assay [13] was 66.3%; in [14], 93.9%; in [15], 99.7%; in assay [16], 99.9%; in [17] it was 98.1%; in assay [18], 95.2%. Besides, the growth in [19] is 94.9%; in assay [20], 105%.

Regarding `CCN(CC)CCSC(=O)C(O)(c1ccccc1)C1CCCC1` (stereo not given), the growth was 95.6% in [1]; 96.4% in assay [2]; 116% in [3]; 97.9% in [4]; 82.1% in assay [5]; 91.3% in assay [6]. The growth in [7] was 113%; in assay [8] it was 110%; in [9] it was 83.2%; in assay [10], 128%; in [11], 98.6%; in [12], 114%. Besides, the growth in assay [13] was 95.2%; in assay [14], 111%; in assay [15], 108%; in [16] it was 96.9%; in assay [17], 117%; in assay [18], 86.9%. Also, the figures for the growth in assay [19] and in [20] were 90.3% and 87%, respectively.

`CC1Cc2c(Cl)ncnc2N(C)c2ccccc21` (stereo not given): the growth in assay [1] was 65.6%; in assay [2], 37.6%; in assay [3], 0.822% (active); in [4], -33.8% (active); in assay [5], 13.6%; in assay [6], 24.4%. The growth in assay [7] is 19.9%; in assay [8], 33%; in assay [9] it was 11.5%; in [10], 14.7%; in assay [11], 12.6%; in [12], -24.1% (active). In addition, the growth in assay [13] was 82.8%; in assay [14] it was 28.4%; in assay [15], 19.6%; in [16] it was 16.3%; in [17], -75.1% (active); in assay [18] it was 13.5%. Further, the growth is -43.6% (active) in assay [19] and 20.9% in assay [20].

Source of the values: PubChem BioAssay (NCI).
